The values below come from PubChem BioAssay (NCI).

Values joined by “and” are separate entries in the source; they are usually repeats but may differ in a detail not shown here. Equal entries are not always repeated. Compounds without any hit were thinned out: in the full panel of roughly 83,000, 20% have a hit.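 Method: cells in 96-well plates; compound added at one concentration; 48 h incubation; percent growth measured; values under 10 scored active.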 More than one record can exist for a structure, and the calls need not agree. Active and inactive are the calls of the source.

Among the test systems are NCI-H23 lung; NCI-H226 lung; NCI-H322M lung; NCI-H460 lung; HOP-92 NSCLC; NCI-H522 lung; A549/ATCC NSCLC.
Common to all, as to test: NCI-60 one-dose screen, 48 h (100 = growth as untreated, 0 = no growth, -100 = all killed)
Common to all, as to details: 10 µM

A further experiment deals with HOP-62 NSCLC. The method, then: (§1) Growth inhibition of the HOP-62 human Non-Small Cell Lung tumor cell line is measured as a screen for anti-cancer activity. Cells are grown in 96 well plates and exposed to the test compound for 48 hours. Compounds are tested at a single concentration, which is 10^-5 M for most compounds. The reported endpoint is percent growth (GI% or GIPRCNT), where numbers from 0 - 100% represent growth inhibition, and numbers from -100% - 0 represent cell death. For example, a value of 40 represents 60% growth inhibition. A value of 0 means no net growth occurred over the course of the experiment. A value of -40 indicates 40% of cells at the beginning of the experiment died by the end of the experiment. A value of -100 means all cells are dead at the end of the experiment.
(§2) NCI-60 Human Tumor Cell Lines Screen was performed using the standard one-dose NCI protocol, which is described in more detail at https://dtp.cancer.gov/discovery_development/nci-60/default.htm.
(§3) Compounds with GIPRCNT values below 10 were considered active. Activity score was based on GIPRCNT using the following formula: […]
(§4) Score is 0 for GIPRCNT values of 100 or above, 50 for GIPRCNT values of 0, and 100 for GIPRCNT values of -100.

A further experiment deals with 786-0 renal. The method, then:
as §1, with “Cells” for “Growth inhibition of the HOP-62 human Non-Small Cell Lung tumor cell line is measured as a screen for anti-cancer activity. Cells”
as §2, §3, §4

Another experiment concerns COLO 205 colon. On the procedure:
as §1, with “Cells” for “Growth inhibition of the HOP-62 human Non-Small Cell Lung tumor cell line is measured as a screen for anti-cancer activity. Cells”
as §2, §3, §4

For the compound `CN(C)CCOC1(Cc2ccc(Cl)cc2Cl)CCC(C(C)(C)C)CC1` (centres undefined), the growth is 33.4% (inactive) and 36.7% (inactive) in the experiment with NCI-H23 lung; 53% (inactive) and 33.9% (inactive) with NCI-H226 lung; 70% (inactive) and 76.3% (inactive) with NCI-H322M lung; 39.8% (inactive) and 42.1% (inactive) in the experiment with HOP-62 NSCLC; -65.8% (active) and -61.2% (active) in the experiment with NCI-H460 lung; 47.9% (inactive) and 43% (inactive) with HOP-92 NSCLC. In addition, the growth in the experiment on NCI-H522 lung was 9.54% (active) and 48.6% (inactive); with A549/ATCC NSCLC, 38.9% (inactive) and 21.1% (inactive); with 786-0 renal, 51.2% (inactive) and 24.3% (inactive); with COLO 205 colon, -89.2% (active) and -87.9% (active).

Take `O=[N+]([O-])c1cc[n+]([O-])cc1`: the growth in the experiment on NCI-H23 lung was 100% (inactive); with NCI-H226 lung it was 105% (inactive); with NCI-H322M lung it was 133% (inactive); in the experiment with HOP-62 NSCLC, 131% (inactive); in the experiment with NCI-H460 lung it was 103% (inactive); with HOP-92 NSCLC, 116% (inactive). Also, the growth with NCI-H522 lung was 83.1% (inactive); with A549/ATCC NSCLC it was 101% (inactive); in the experiment with 786-0 renal, 106% (inactive); with COLO 205 colon, 117% (inactive).

`C#CCN(Cc1ccc2nc(N)[nH]c(=O)c2c1)c1ccc(C(=O)NC(CCC(=O)O)C(=O)O)cc1` (centres undefined): the growth was 99.2% (inactive) in the experiment with NCI-H23 lung; 80.8% (inactive) in the experiment on NCI-H226 lung; 90.3% (inactive) in the experiment with NCI-H322M lung; 82.3% (inactive) in the experiment on HOP-62 NSCLC; 80.1% (inactive) with NCI-H460 lung; 86.9% (inactive) in the experiment with HOP-92 NSCLC. The growth in the experiment with NCI-H522 lung is 80.2% (inactive); in the experiment with A549/ATCC NSCLC it was 95% (inactive); with 786-0 renal, 12% (inactive); in the experiment with COLO 205 colon, 67.4% (inactive).

For `C=C1C(=O)OC2CC1C(OC(C)=O)C/C(C)=C/CC/C(C)=C\CCC2(C)O` (centres undefined), the growth was 11.1% (inactive) in the experiment on NCI-H23 lung; 15.9% (inactive) with NCI-H226 lung; 67.3% (inactive) in the experiment with NCI-H322M lung; 106% (inactive) in the experiment with HOP-62 NSCLC; 21.7% (inactive) with NCI-H460 lung; -28.6% (active) in the experiment on HOP-92 NSCLC. The growth is -83.9% (active) with NCI-H522 lung, 64.1% (inactive) in the experiment with A549/ATCC NSCLC, 38.9% (inactive) in the experiment on 786-0 renal and 0.7% (active) with COLO 205 colon.

As to `Cc1cc(N(CCOS(C)(=O)=O)CCOS(C)(=O)=O)ccc1C=Nc1ccc(-c2nc(Cc3ccccc3)sc2C)cc1`, the growth in the experiment with NCI-H23 lung was 31% (inactive); in the experiment on NCI-H226 lung, 61.6% (inactive); in the experiment with NCI-H322M lung, -18.9% (active); with HOP-62 NSCLC, 36% (inactive); in the experiment with NCI-H460 lung it was -38.3% (active); with NCI-H522 lung, -91.3% (active). Also, the growth in the experiment with A549/ATCC NSCLC was 34.8% (inactive); in the experiment with 786-0 renal, 13.8% (inactive); with COLO 205 colon it was -71.3% (active).

Consider `Cc1ccc(Sc2ccccc2N)cc1`, for which the growth is 72.3% (inactive) in the experiment with NCI-H23 lung; 106% (inactive) in the experiment with NCI-H226 lung; 105% (inactive) in the experiment with NCI-H322M lung; 100% (inactive) with HOP-62 NSCLC; 41.3% (inactive) in the experiment on NCI-H460 lung; 101% (inactive) in the experiment with HOP-92 NSCLC. Moreover, the growth in the experiment with NCI-H522 lung was 71.4% (inactive); with A549/ATCC NSCLC, 96% (inactive); in the experiment with 786-0 renal, 108% (inactive); in the experiment with COLO 205 colon it was 96.8% (inactive).

On to `CC1=CC(=C(c2ccc(N)cc2)c2ccc(N)cc2)C=CC1=N`, for which the growth with NCI-H23 lung is 29.7% (inactive) and 44.7% (inactive); with NCI-H226 lung, 17% (inactive) and 51.4% (inactive); in the experiment with NCI-H322M lung, 26.3% (inactive) and 38.5% (inactive); in the experiment on HOP-62 NSCLC, 31.4% (inactive) and 20.6% (inactive); in the experiment on NCI-H460 lung, 6.34% (active); in the experiment on HOP-92 NSCLC, 2.19% (active) and 63% (inactive). For the same compound, the growth was -8.93% (active) and 60.9% (inactive) with NCI-H522 lung; 14.1% (inactive) and 16.9% (inactive) in the experiment with A549/ATCC NSCLC; 23.5% (inactive) and 42.8% (inactive) in the experiment with 786-0 renal; -8.22% (active) and -56.6% (active) with COLO 205 colon.

With `COc1ccc(C(=O)C(CN(C)C)CN(C)C)cc1`, the growth with NCI-H23 lung was 96.1% (inactive); with NCI-H226 lung, 113% (inactive); in the experiment on NCI-H322M lung, 98% (inactive); in the experiment with HOP-62 NSCLC, 97.9% (inactive); in the experiment on NCI-H460 lung, 102% (inactive); in the experiment with HOP-92 NSCLC, 44% (inactive). Further, the growth is -54.1% (active) with NCI-H522 lung, 118% (inactive) in the experiment on A549/ATCC NSCLC, 87.8% (inactive) in the experiment with 786-0 renal and -75.3% (active) in the experiment on COLO 205 colon.
